Molecules are shown by their SMILES. Screen size: about 65,000 compounds; about 3,600 (5.5%) were called active. This is one part of a sample in which actives are shown more often than they occur.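 Rule for the calls: active = at 10 µM, mean starting fluorescence two-fold or more over control wells; inactive = the rest.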

The nature of the experiment: intrinsic fluorescence of library compounds, ex339/em460 – biochemical, MLSMR library, data from DPM-DC assay, artefact control, profiling panel (AID 709).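 Note: signal is the first read of a kinetic run.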 Conditions: compound autofluorescence, ex339/em460 nm, NADH buffer; at 10 µM; active compounds read high; 1 = no-compound wells, NADH background.
With `CCN(Cc1cc2cc(C)ccc2[nH]c1=O)S(=O)(=O)c1ccccc1`, the fluorescence fold increase was 1.54 (inactive). Under `NC(=O)CSc1oc(-c2cccs2)nc1S(=O)(=O)c1ccccc1` stands 1.22 (inactive); under `CCCCOCCCNC(=O)c1ccccc1OCC`, 1 (inactive).

With `COc1cc(OC)c(C(=O)NC2CC(C)(C)NC(C)(C)C2)cc1OC`, the fluorescence fold increase was 1.16 (inactive). Under `CCCc1[nH]nc2c1C(c1c(C)nn(-c3ccccc3)c1Cl)C(C#N)=C(N)O2` (centres undefined) stands 1.09 (inactive). In the case of `O=C1CC(c2cccc(F)c2)C2=C(CCCC2=O)N1` (centres undefined) it was 1.17 (inactive); in that of `O=C(NCc1ccco1)c1cccn2c(=O)c3cc(Br)ccc3nc12`, 2.53 (active). Regarding `Clc1ccc(Cc2nn3c(-c4ccncc4)nnc3s2)cc1`, the fluorescence fold increase was 1 (inactive). Under `COc1ccc(CCNS(=O)(=O)c2ccc(F)cc2)cc1OC` stands 1.09 (inactive); under `Cc1ccc(C)c(NC(=O)C2CCCN2C(=O)OC(C)(C)C)c1` (centres undefined), 1.17 (inactive).

On to `CCOC(=O)CSc1nc2c(c(=O)n(Cc3ccccc3Cl)c(=O)n2C)n1C`, for which the fluorescence fold increase is 1.06 (inactive).

For the compound `CCn1c(=N)c(C(=O)NCCCOC)cc2c(=O)n3cccc(C)c3nc21`, the fluorescence fold increase is 3.83 (active). As to `COc1ccc2nc(NC3=NCN(CC4CCCO4)CN3)nc(C)c2c1` (centres undefined), the fluorescence fold increase was 1.66 (inactive). As to `CCOc1ccc2nc(N3CCCN(C(=O)Nc4ccccc4C)CC3)c(C#N)cc2c1`, the fluorescence fold increase was 1.7 (inactive).

Turning to `O=C(Nc1ccc(NC(=O)c2cccs2)cn1)c1ccco1`, the fluorescence fold increase is 1.08 (inactive). In the case of `Cc1noc(C)c1CSc1nnc2ccc3ccccc3n12` it was 1.17 (inactive); in that of `COC(=O)c1ccc(Oc2nc(Nc3ccc(F)cc3)nc(N3CCCC3)n2)cc1`, 1.09 (inactive); in that of `Cc1cccn2c(=O)c3cc(C#N)c(=NC(=O)c4cccnc4)n(CC4CCCO4)c3nc12` (centres undefined), 2.38 (active).

As for `Cn1c(=O)c2c(nc(OCc3cccnc3)n2Cc2ccccc2)n(C)c1=O`, the fluorescence fold increase is 1.09 (inactive). `CC(C)(CNCC(O)c1ccccc1)N1CCOCC1` (centres undefined): the fluorescence fold increase is 1.05 (inactive). In the case of `COc1ccc(S(=O)(=O)N(CCCN2CCCC2=O)Cc2cc3c(C)ccc(C)c3[nH]c2=O)cc1` it was 1.97 (inactive). In the case of `CCn1c(SCC(=O)NCC2CCCO2)nc2cc(S(=O)(=O)N3CCCCC3)ccc21` (centres undefined) it was 1 (inactive); in that of `COc1ccc(-c2cc(C(=O)NC(C(=O)O)C(C)C)c(C)o2)cc1OC` (centres undefined), 1.05 (inactive). Under `COc1ccc2c3c(c(=O)oc2c1OCC(=O)C(C)(C)C)CCCC3` stands 2.12 (active); under `CC1CN(C(=O)c2ccc3c(c2)OCO3)OC(c2ccccc2)O1` (centres undefined), 1.07 (inactive); under `COCCNC(=O)c1snc2ccc(Cl)cc12`, 1.2 (inactive). Turning to `COc1ccc(C(=O)Nc2nncs2)c(OC)c1`, the fluorescence fold increase is 1.05 (inactive). In the case of `CCOC(=O)N1CCN(Cc2oc(CO)cc(=O)c2O)CC1` it was 1.04 (inactive); in that of `CCCCC(=O)Nc1ccc2c(c1)OCCO2`, 1.08 (inactive).

Values taken from PubChem BioAssay AID709 (SRMLSC, 2007).
